# Results: ChEMBL document CHEMBL3433997, “St. Jude Leishmania screening dataset” (2016)
# Target: Solute carrier family 2, facilitated glucose transporter member 1 (Homo sapiens) (UniProt P11166)
# Test: ST_JUDE_LEISH: Cytotoxicity at 2uM final concentration against transgenic Leishmania Mexicana promastigotes LmGLUT1 that are glucose transport deficient and complemented with the human glucose transporter GLUT1. Activity is measured by DNA content using SYBR green in vitro
# Type: functional
# Solute carrier family 2, facilitated glucose transporter member 1 (Homo sapiens), sequence (P11166 whole entry): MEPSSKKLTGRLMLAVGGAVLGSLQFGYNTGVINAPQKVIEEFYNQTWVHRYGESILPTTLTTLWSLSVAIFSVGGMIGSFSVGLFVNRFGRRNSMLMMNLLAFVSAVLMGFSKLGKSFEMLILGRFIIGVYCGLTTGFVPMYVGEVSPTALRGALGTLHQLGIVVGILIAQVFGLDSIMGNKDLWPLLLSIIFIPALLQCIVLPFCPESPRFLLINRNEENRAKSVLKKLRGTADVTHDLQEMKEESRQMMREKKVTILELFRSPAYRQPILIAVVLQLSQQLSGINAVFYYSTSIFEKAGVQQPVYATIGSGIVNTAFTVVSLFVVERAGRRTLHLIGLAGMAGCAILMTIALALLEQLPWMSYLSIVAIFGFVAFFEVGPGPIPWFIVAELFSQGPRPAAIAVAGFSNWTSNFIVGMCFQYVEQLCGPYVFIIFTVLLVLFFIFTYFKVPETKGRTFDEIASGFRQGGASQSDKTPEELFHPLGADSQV
row,Structure (SMILES),inhibition [%]
1,CCC(C)NC(=O)CN1CN(c2ccccc2)C2(CCN(C(=O)c3ccc4ccccc4c3)CC2)C1=O (stereo not given),0.98
2,COc1ccc(CCNCCCCCCNCCc2cccc([N+](=O)[O-])c2)cc1OC,0.45
3,Cc1ccc(C(=O)Cn2nc(-c3ccc(C)c(S(=O)(=O)N4CCCCC4)c3)ccc2=O)cc1,8.67
4,Cc1cc(=NN=Cc2ccccc2F)c2cc(F)ccc2[nH]1,1.79
5,COc1cc(NC(=O)N2CCOC(CCN3CCC4(CCc5ccccc54)CC3)(c3ccc(Cl)c(Cl)c3)C2)cc(OC)c1 (stereo not given),3.64
6,CN(CC(=O)Nc1cc(C(F)(F)F)ccc1-n1cncn1)Cc1ccc2ccccc2c1,2.14
7,Cc1ccc2[nH]ncc2c1N(CC1CCCCC1)c1ccnc(Nc2ccc(OCC(O)CN3CC=CCC3)cc2)n1 (stereo not given),2.37
8,CN1CCN(Cc2ccc(-c3ccc4c(Nc5ccc(F)cc5Cl)ccnc4c3)o2)CC1,0.53
9,COc1cc2nc(N3CCC(CCCC4CCNCC4)CC3)nc(NCc3ccccn3)c2cc1OC,73.5
10,O=C(/C=C/c1ccc(C(F)(F)F)cc1)NCCCCCN1CCCN(C(=O)Nc2cccc(Cl)c2)CC1,-0.19
11,COc1ccc(NC(=O)c2ccc(-c3ccc(-c4cccnc4)cc3)c(C)c2)cc1OCCN(C)C,1.47
12,CCNc1cc(C(=O)N[C@@H](Cc2cccc(Cl)c2)[C@H](O)CNC(C)CCCC(C)C)cc(N2CCCCS2(=O)=O)c1 (stereo not given in full),-0.84
13,COc1cc(NC(=O)/C=C/c2cc(F)cc(F)c2F)cc(OCCN2CCC3(CC2)OCCO3)c1,3.83
14,COc1cccc(CNc2noc(-c3c(-c4ccccc4)noc3C)n2)c1OC,3.64
15,O=C(NC(=S)NCc1ccncc1)c1ccccc1,2.06
16,COc1ccc2c(NN=Cc3ccncc3)ccnc2c1,-0.81
17,O=C(O)c1ccc(-c2c[nH]c3ncc(-c4ccc(Cl)cc4)cc23)cc1,0.12
18,COc1cc2c(Nc3ccc(NC(=O)c4ccccc4)cc3)ncnc2cc1OCCCN1CCOCC1,3.25
19,CCC(C)CN1CCN(c2cc(NC(=O)c3cccs3)ccn2)C(C)C1 (stereo not given),-1.02
20,Cc1cc(=NN=Cc2ccccc2Cl)c2cccc(C)c2[nH]1,3.87

row,Structure (SMILES),inhibition [%]
1,CC1(C)N=C(N)N=C(N)N1OCCCOc1cccc(C(=O)O)c1,5.03
2,CCCCCCN1CCC(NCc2ccc(Cl)cc2)CC1,7.59
3,O=C(NCc1ccccn1)C(c1cc2ccccc2o1)N1CCN(C(c2ccccc2)c2ccccc2)CC1 (stereo not given),0.6
4,Cc1ccccc1C1CCN(C2CCC(NC(=O)C3=Cc4cc(Cl)ccc4OC3)CC2)CC1 (stereo not given),-3.31
5,Cc1ccccc1C1CCN(c2ccc(C(=O)NC3CC3)cn2)CC1,-0.44
6,CCOC(=O)c1cccc(NC(=N)Nc2nc(C)cc(NCCc3ccccc3)n2)c1,7.04
7,CN1CCCN(Cc2ccc(-c3cccc(NC(=O)c4ccc(C#N)cc4)c3)cc2)CC1,1.03
8,O=C(Nc1ccc(Cl)cc1)Nc1ccc(-c2csc(-c3nc4ccccc4[nH]3)c2)cc1,0.59
9,CC(N)(Cc1ccc(O)cc1)c1nnn[nH]1 (stereo not given),-0.06
10,C(=C(c1cccs1)c1cccs1)c1ccc(CNC2CCN(Cc3ccccc3)CC2)cc1,4.45
11,ON=C1CCc2cc(-c3cc(-c4ccc(OC5CCNCC5)cc4)oc3-c3ccncc3)ccc21,1.43
12,COc1ccccc1-c1ccc(CNC(=O)C(CN2CCN(C)CC2)c2ccccc2)cc1 (stereo not given),2.94
13,O=[N+]([O-])c1cccc(-c2nc(-c3ccc(Br)cc3)[nH]c2-c2ccc(Br)cc2)c1,2.77
14,CC(Oc1c(C2CCN(CCCCNC(=O)c3ccc(-c4ccc(C#N)cc4)cc3)CC2)ccc2c1CCCC2)C(N)=O (stereo not given),-0.84
15,O=C(CNCC1CCCCC1)Nc1cc(C(F)(F)F)ccc1Cl,1.93
16,O=C(c1cc(-c2ccccc2O)on1)N1CCN(C(c2ccccc2)c2ccccc2)CC1,-0.36
17,CN1CCN(c2cc3c(cc2Cl)CCN3C(=O)Cc2ccc(NC(=O)Nc3cccc4ccccc34)cc2)CC1,0.87
18,COC(=O)c1cc(C(O)CNC(C)CCCc2ccccc2)ccc1O (stereo not given),0.96
19,Cc1[nH]c(C)c(-c2ccc(Oc3ccc(F)cc3)cc2)c(=O)c1Br,4.89
20,Cc1c(CNCCCNc2cc(=O)c3ccccc3[nH]2)sc(C(F)=C(F)F)c1Br,6.84

# Target: Hexose transporter 1 (Plasmodium falciparum) (UniProt O97467)
# Test: ST_JUDE_LEISH: Cytotoxicity at 2uM final concentration against transgenic Leishmania Mexicana promastigotes LmPfHT that are glucose transport deficient and complemented with the Plasmodium falciparum hexose transporter. Activity is measured by DNA content using SYBR green in vitro
# Type: functional
row,Structure (SMILES),inhibition [%]
1,CCC(C)NC(=O)CN1CN(c2ccccc2)C2(CCN(C(=O)c3ccc4ccccc4c3)CC2)C1=O (stereo not given),-0.53
2,COc1ccc(CCNCCCCCCNCCc2cccc([N+](=O)[O-])c2)cc1OC,1.78
3,Cc1ccc(C(=O)Cn2nc(-c3ccc(C)c(S(=O)(=O)N4CCCCC4)c3)ccc2=O)cc1,12.3
4,Cc1cc(=NN=Cc2ccccc2F)c2cc(F)ccc2[nH]1,3.14
5,COc1cc(NC(=O)N2CCOC(CCN3CCC4(CCc5ccccc54)CC3)(c3ccc(Cl)c(Cl)c3)C2)cc(OC)c1 (stereo not given),1.66
6,CN(CC(=O)Nc1cc(C(F)(F)F)ccc1-n1cncn1)Cc1ccc2ccccc2c1,1.25
7,Cc1ccc2[nH]ncc2c1N(CC1CCCCC1)c1ccnc(Nc2ccc(OCC(O)CN3CC=CCC3)cc2)n1 (stereo not given),3.33
8,CN1CCN(Cc2ccc(-c3ccc4c(Nc5ccc(F)cc5Cl)ccnc4c3)o2)CC1,0.83
9,COc1cc2nc(N3CCC(CCCC4CCNCC4)CC3)nc(NCc3ccccn3)c2cc1OC,68.6
10,O=C(/C=C/c1ccc(C(F)(F)F)cc1)NCCCCCN1CCCN(C(=O)Nc2cccc(Cl)c2)CC1,-1.13
11,COc1ccc(NC(=O)c2ccc(-c3ccc(-c4cccnc4)cc3)c(C)c2)cc1OCCN(C)C,1.09
12,CCNc1cc(C(=O)N[C@@H](Cc2cccc(Cl)c2)[C@H](O)CNC(C)CCCC(C)C)cc(N2CCCCS2(=O)=O)c1 (stereo not given in full),-1.5
13,COc1cc(NC(=O)/C=C/c2cc(F)cc(F)c2F)cc(OCCN2CCC3(CC2)OCCO3)c1,3.1
14,COc1cccc(CNc2noc(-c3c(-c4ccccc4)noc3C)n2)c1OC,3.83
15,O=C(NC(=S)NCc1ccncc1)c1ccccc1,-1.93
16,COc1ccc2c(NN=Cc3ccncc3)ccnc2c1,-0.51
17,O=C(O)c1ccc(-c2c[nH]c3ncc(-c4ccc(Cl)cc4)cc23)cc1,-0.34
18,COc1cc2c(Nc3ccc(NC(=O)c4ccccc4)cc3)ncnc2cc1OCCCN1CCOCC1,3.13
19,CCC(C)CN1CCN(c2cc(NC(=O)c3cccs3)ccn2)C(C)C1 (stereo not given),2.3
20,Cc1cc(=NN=Cc2ccccc2Cl)c2cccc(C)c2[nH]1,2.32

row,Structure (SMILES),inhibition [%]
1,CC1(C)N=C(N)N=C(N)N1OCCCOc1cccc(C(=O)O)c1,5.61
2,CCCCCCN1CCC(NCc2ccc(Cl)cc2)CC1,7.61
3,O=C(NCc1ccccn1)C(c1cc2ccccc2o1)N1CCN(C(c2ccccc2)c2ccccc2)CC1 (stereo not given),2.14
4,Cc1ccccc1C1CCN(C2CCC(NC(=O)C3=Cc4cc(Cl)ccc4OC3)CC2)CC1 (stereo not given),2.37
5,Cc1ccccc1C1CCN(c2ccc(C(=O)NC3CC3)cn2)CC1,1.26
6,CCOC(=O)c1cccc(NC(=N)Nc2nc(C)cc(NCCc3ccccc3)n2)c1,7.16
7,CN1CCCN(Cc2ccc(-c3cccc(NC(=O)c4ccc(C#N)cc4)c3)cc2)CC1,4.1
8,O=C(Nc1ccc(Cl)cc1)Nc1ccc(-c2csc(-c3nc4ccccc4[nH]3)c2)cc1,1.1
9,CC(N)(Cc1ccc(O)cc1)c1nnn[nH]1 (stereo not given),1.3
10,C(=C(c1cccs1)c1cccs1)c1ccc(CNC2CCN(Cc3ccccc3)CC2)cc1,6.16
11,ON=C1CCc2cc(-c3cc(-c4ccc(OC5CCNCC5)cc4)oc3-c3ccncc3)ccc21,3.53
12,COc1ccccc1-c1ccc(CNC(=O)C(CN2CCN(C)CC2)c2ccccc2)cc1 (stereo not given),1.12
13,O=[N+]([O-])c1cccc(-c2nc(-c3ccc(Br)cc3)[nH]c2-c2ccc(Br)cc2)c1,4.88
14,CC(Oc1c(C2CCN(CCCCNC(=O)c3ccc(-c4ccc(C#N)cc4)cc3)CC2)ccc2c1CCCC2)C(N)=O (stereo not given),1.22
15,O=C(CNCC1CCCCC1)Nc1cc(C(F)(F)F)ccc1Cl,0.51
16,O=C(c1cc(-c2ccccc2O)on1)N1CCN(C(c2ccccc2)c2ccccc2)CC1,-0.36
17,CN1CCN(c2cc3c(cc2Cl)CCN3C(=O)Cc2ccc(NC(=O)Nc3cccc4ccccc34)cc2)CC1,1.55
18,COC(=O)c1cc(C(O)CNC(C)CCCc2ccccc2)ccc1O (stereo not given),-0.05
19,Cc1[nH]c(C)c(-c2ccc(Oc3ccc(F)cc3)cc2)c(=O)c1Br,4.31
20,Cc1c(CNCCCNc2cc(=O)c3ccccc3[nH]2)sc(C(F)=C(F)F)c1Br,5.03
